According to PubChem BioAssay (Tox21):
Records with an inconclusive call do not appear. Active and inactive are the calls of the source. Unless noted, calls come from the whole dose curve.

How the values were obtained:
[1] = qHTS assay to identify small molecule antagonists of the vitamin D receptor (VDR) signaling pathway - cell viability counter screen (AID 743225; active = well fitted curve in the direction sought with a large enough effect in the repeat runs; an effect the other way counts as inactive or inconclusive; note: % is set by controls: 0 for no effect and ±100 for the full control effect; nearly all actives have a fitted effect of over 50% in size)
Procedure, shortened: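 Cytotoxicity toward the VDR-bla HEK 293T line was scored by ATP-based CellTiter-Glo luminescence, read in the wells already used for the beta-lactamase readout after 16 h compound treatment under 3 nM 1-alpha,25-dihydroxyvitamin D3 stimulation.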

[2] = qHTS assay to identify small molecule agonists of the NFkB signaling pathway (AID 1159509; active = well fitted curve in the direction sought with a large enough effect in the signal ratio in the repeat runs, not every such curve was filed as active; the % refers to the signal ratio; note: series mostly up to about 61 µM; % is set by controls: 0 for no effect and ±100 for the full control effect)
Procedure, shortened: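 Pathway activation was measured in ME-180 cells stably expressing beta-lactamase under NF-kB response element control. Substrate cleavage was read as the 460/530 nm emission shift after 5 hr compound incubation.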

[3] = qHTS assay to identify small molecule agonists of the NFkB signaling pathway - cell viability counter screen (AID 1159515); note: series mostly up to about 61 µM; % is set by controls: 0 for no effect and ±100 for the full control effect; nearly all actives have a fitted effect of over 55% in size
Procedure, shortened: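 ME-180 NFkB-bla cells, 2,000/well; overnight attach; compound 5 hr, 37 C/5% CO2; LiveBLAzer substrate 1.5 hr RT; then CellTiter-Glo in same wells, 30 min RT, luminescence read.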

[4] = qHTS assay to identify small molecule agonists of the endoplasmic reticulum stress response signaling pathway - cell viability counter screen (AID 1159517);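 note: HeLa cells carrying an ER stress response element beta-lactamase reporter; series mostly up to about 61 µM; % is set by controls: 0 for no effect and ±100 for the full control effect; nearly all actives have a fitted effect of over 50% in size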
Procedure, shortened: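 In parallel with the ESRE reporter read, cytotoxicity was scored by CellTiter-Glo luminescence (30 min, room temperature) on HeLa ESRE-bla cells dosed for 5 hr.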

[5] = qHTS assay to identify small molecule antagonists of the retinoid-related orphan receptor gamma (ROR-gamma) signaling pathway - cell viability counter screen (AID 1159520; active = well fitted curve in the direction sought with a large enough effect in the repeat runs; an effect the other way counts as inactive or inconclusive; note: % is set by controls: 0 for no effect and ±100 for the full control effect; nearly all actives have a fitted effect of over 50% in size)
Procedure, shortened: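 Tet-on ROR gamma CHO cells were given compounds for 2 hr, then doxycycline hyclate at 1 uM final, and incubated 16 hr at 37 C. Viability was measured as ATP content by CellTiter-Glo luminescence.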

[6] = biological target: Nuclear receptor ROR-gamma (Homo sapiens) (UniProt P51449); assay: qHTS assay to identify small molecule antagonists of the retinoid-related orphan receptor gamma (ROR-gamma) signaling pathway (AID 1159521; active = well fitted curve in the direction sought with a large enough effect in the repeat runs; an effect the other way counts as inactive or inconclusive;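 note: CHO cells with doxycycline inducible ROR-gamma driving an RORE luciferase reporter; top concentration of the series differs between compounds; % is set by controls: 0 for no effect and ±100 for the full control effect; nearly all actives have a fitted effect of over 50% in size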)
Procedure, shortened: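 Readout: ONE-Glo luciferase luminescence, 30 min at room temperature. System: Tet-on RORγ CHO, RORE-LUC. Sequence: compound 2 h, doxycycline 1 uM final, 16 h at 37 C.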

[7] = qHTS assay to identify small molecule agonists of the AP-1 signaling pathway - cell viability counter screen (AID 1159525); note: nearly all actives have a fitted effect of over 55% in size
Procedure, shortened: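 Same-well cytotoxicity counter screen of the Tox21 10K library in ME-180 cells. The readout is ATP-dependent luminescence after 5 h compound treatment. Data are normalised to DMSO and tetra n-octyl ammonium bromide controls.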

[8] = qHTS assay to identify small molecule agonists of the AP-1 signaling pathway (AID 1159526); note: % is set by controls: 0 for no effect and ±100 for the full control effect
[9] = biological target: Retinoic acid receptor RXR-alpha (Homo sapiens) (UniProt P19793); assay: qHTS assay to identify small molecule agonists of the RXR signaling pathway (AID 1159527); note: % is set by controls: 0 for no effect and ±100 for the full control effect; nearly all actives have a fitted effect of over 35% in size
Procedure, shortened: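 Reporter activation is measured as beta-lactamase activity via FRET substrate cleavage (emission 460/530 nm) in HEK 293T cells expressing an RXR-alpha-driven bla construct, following 16 hr compound exposure at 37 C.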

[10] = qHTS assay to identify small molecule agonists of the endoplasmic reticulum stress response signaling pathway (AID 1159516; active = well fitted activation curve with a large enough effect in the signal ratio in the repeat runs, not every such curve was filed as active; the % refers to the signal ratio; note: % is set by controls: 0 for no effect and ±100 for the full control effect)
Procedure, shortened: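 HeLa ESRE-bla reporter line; cpd 5 h, 37 C/5% CO2; LiveBLAzer B/G FRET substrate 2 h RT; ex 405, em 460/530 nm.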

Sequence of Retinoic acid receptor RXR-alpha (Homo sapiens) (P19793 whole entry, looked up): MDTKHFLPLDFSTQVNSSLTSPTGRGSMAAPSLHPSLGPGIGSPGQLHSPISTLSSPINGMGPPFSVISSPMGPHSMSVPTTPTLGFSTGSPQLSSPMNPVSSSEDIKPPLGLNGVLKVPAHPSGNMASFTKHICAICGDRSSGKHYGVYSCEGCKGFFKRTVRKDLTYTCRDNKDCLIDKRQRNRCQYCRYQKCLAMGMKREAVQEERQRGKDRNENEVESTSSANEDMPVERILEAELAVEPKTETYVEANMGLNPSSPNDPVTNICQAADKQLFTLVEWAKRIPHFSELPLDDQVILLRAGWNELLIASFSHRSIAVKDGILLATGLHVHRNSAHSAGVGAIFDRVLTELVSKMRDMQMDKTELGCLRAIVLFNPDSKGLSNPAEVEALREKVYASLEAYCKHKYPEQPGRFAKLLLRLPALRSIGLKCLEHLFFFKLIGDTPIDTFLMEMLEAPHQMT

CCCCCC/C=C/C(=O)OC
inactive: outcome [1] | outcome [2] | outcome [3] | outcome [4] | outcome [5] | outcome [6] | outcome [7] | outcome [8] | Potency [9]

Cc1ccc(N)cc1S(=O)(=O)O
inactive: outcome [1] | outcome [2] | outcome [3] | outcome [4] | outcome [5] | outcome [6] | outcome [7] | outcome [8] | Potency [9]

NCCOCCN
inactive: outcome [2] | outcome [3] | outcome [4] | outcome [5] | outcome [6] | outcome [7] | outcome [8] | Potency [9]

O=C(O)CONC(=O)c1ccccc1
inactive: outcome [2] | outcome [3] | outcome [4] | outcome [5] | outcome [6] | outcome [7] | outcome [8] | Potency [9]

Cc1c(NC(=O)c2cccnc2)c(=O)n(-c2ccccc2)n1C
inactive: outcome [1] | outcome [2] | outcome [3] | outcome [4] | outcome [5] | outcome [6] | outcome [7] | outcome [8] | Potency [9]

CCCCCCCCCOC(=O)CCCCC(=O)OCCCCCCC
inactive: outcome [1] | outcome [2] | outcome [3] | outcome [4] | outcome [6] | outcome [7] | outcome [8] | Potency [9]

O=C1c2ccccc2C(=O)c2cc(Cl)ccc21
inactive: viability change, negative = cytotoxic [1] -4.02% [at 6.95 µM] | activation [2] -0.467% [at 6.95 µM] | activity, negative = cytotoxic [3] 13.9% [at 6.95 µM] | activity change, negative = cytotoxicity [4] 0.196% [at 6.95 µM] | activity, negative = cytotoxicity [5] 5.88% [at 8.39 µM] | activity change, negative = inhibition [6] 38.6% [at 8.39 µM] | viability change, negative = cytotoxic [7] 1.45% [at 6.97 µM] | activation [8] -9.9% [at 6.97 µM] | activation [9] 2.02% [at 6.98 µM]

CC(C)[C@H]1CC[C@H](C)C[C@@H]1O
inactive: outcome [1] | outcome [2] | outcome [3] | outcome [4] | outcome [6] | outcome [7] | outcome [8] | Potency [9]

C=C(C)C1CC=C(C)C(=O)C1 (stereo not given)
inactive: outcome [1] | outcome [2] | outcome [3] | outcome [4] | outcome [5] | outcome [6] | outcome [7] | outcome [8] | Potency [9]

CC(C)OC(=O)OCOP(=O)(CO[C@H](C)Cn1cnc2c(N)ncnc21)OCOC(=O)OC(C)C
inactive: outcome [1] | outcome [2] | outcome [3] | outcome [4] | outcome [5] | outcome [6] | outcome [7] | outcome [8] | Potency [9]

OCC1CCC(CO)CC1 (stereo not given)
inactive: outcome [1] | outcome [2] | outcome [3] | outcome [4] | outcome [5] | outcome [6] | outcome [7] | outcome [8] | Potency [9]

c1ccc2cnccc2c1
inactive: outcome [1] | outcome [2] | outcome [3] | outcome [4] | outcome [5] | outcome [6] | outcome [7] | outcome [8] | Potency [9]

Cc1ccc2c(c1)C(=O)c1ccccc1C2=O
inactive: outcome [2] | outcome [10] | outcome [4] | outcome [5] | outcome [6] | outcome [7] | outcome [8] | Potency [9]

COC(=O)CCCCC(=O)O
inactive: outcome [1] | outcome [2] | outcome [3] | outcome [4] | outcome [5] | outcome [6] | outcome [7] | outcome [8] | Potency [9]

CCCCCCCCCOC(=O)c1ccccc1C(=O)OCCCCCCCCC
inactive: outcome [1] | outcome [2] | outcome [3] | outcome [10] | outcome [4] | outcome [6] | outcome [7] | outcome [8] | Potency [9]

CCCCOC(=O)[C@H](C)O
inactive: outcome [1] | outcome [2] | outcome [3] | outcome [4] | outcome [5] | outcome [6] | outcome [7] | outcome [8] | Potency [9]

Nc1nc(-c2ccccc2)c(Br)c(=O)[nH]1
inactive: outcome [1] | outcome [2] | outcome [10] | outcome [4] | outcome [5] | outcome [6] | outcome [7] | outcome [8] | Potency [9]

C=CC(=O)CCCCC
inactive: outcome [2] | outcome [10] | outcome [4] | outcome [6] | outcome [7] | outcome [8] | Potency [9]

O=C(CCCCC(=O)Nc1c(I)cc(I)c(C(=O)O)c1I)Nc1c(I)cc(I)c(C(=O)O)c1I
inactive: outcome [1] | outcome [2] | outcome [4] | outcome [6] | outcome [7] | outcome [8] | Potency [9]

CC(C)(C)NC[C@H](O)COc1cccc2c1CCCC2=O
inactive: outcome [2] | outcome [4] | outcome [5] | outcome [6] | outcome [7] | outcome [8] | Potency [9]

ONc1ccccc1
inactive: outcome [1] | outcome [2] | outcome [10] | outcome [4] | outcome [5] | outcome [6] | outcome [7] | outcome [8] | Potency [9]

CCOCCOCC
inactive: outcome [2] | outcome [4] | outcome [5] | outcome [6] | outcome [7] | outcome [8] | Potency [9]

COC(=O)/C=C\C(=O)O
inactive: outcome [1] | outcome [2] | outcome [10] | outcome [4] | outcome [5] | outcome [6] | outcome [7] | outcome [8] | Potency [9]

CCCCCCC1(C)CCC(=O)O1 (stereo not given)
inactive: outcome [1] | outcome [2] | outcome [10] | outcome [4] | outcome [5] | outcome [6] | outcome [7] | outcome [8] | Potency [9]

c1ccc2c(CC3=NCCN3)cccc2c1
inactive: outcome [1] | outcome [2] | outcome [10] | outcome [4] | outcome [6] | outcome [7] | outcome [8] | Potency [9]

NCC1(Cc2noc(=O)[nH]2)CCCCC1
inactive: outcome [1] | outcome [2] | outcome [10] | outcome [4] | outcome [5] | outcome [6] | outcome [7] | outcome [8] | Potency [9]
